# Screens: PubChem, National Center for Advancing Translational Sciences (NCATS)
# The list is not random: actives were taken first. Their share in the collection is about 2.4%.
# D2 ag-1: D2 dopamine receptor (human) agonism; HEK293 T-REx D2 cells, calcium flux agonist mode; activation, % at 2 µM; hit rate 0.53% among 340,000;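 active = activation over 3 SD above normal in the single-dose calcium agonist read, cut at about 30% in these data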
# Target sequence (P14416 whole entry, looked up): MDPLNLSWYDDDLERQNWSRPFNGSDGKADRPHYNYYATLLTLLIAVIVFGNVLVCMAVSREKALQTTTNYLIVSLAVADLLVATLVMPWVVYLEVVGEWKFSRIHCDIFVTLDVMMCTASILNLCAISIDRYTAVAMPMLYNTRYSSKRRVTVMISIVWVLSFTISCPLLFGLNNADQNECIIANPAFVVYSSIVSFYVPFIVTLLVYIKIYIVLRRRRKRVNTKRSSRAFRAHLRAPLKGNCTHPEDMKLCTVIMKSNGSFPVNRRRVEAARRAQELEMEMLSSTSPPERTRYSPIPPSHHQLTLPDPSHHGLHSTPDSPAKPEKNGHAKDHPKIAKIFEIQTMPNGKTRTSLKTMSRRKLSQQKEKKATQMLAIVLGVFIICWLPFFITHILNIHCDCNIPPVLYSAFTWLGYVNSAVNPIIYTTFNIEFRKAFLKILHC
#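 Agonism is scored from calcium flux in a force-coupled, inducible HEK293 cell line expressing D2, read kinetically for 180 s after compound addition against dopamine controls.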
# D2 PAM-1: potentiates the human D2 dopamine receptor allosterically | DiscoveRx D2 beta-arrestin cells, luminescence, 90 min; 100% = 57 uM dopamine signal | potentiation, % (test concentration not listed) | hit rate 0.23% among 360,000 | P14416; in the data active = potentiation above about 50%; inconclusive = mostly about 30% to 49%
#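 PathHunter beta-arrestin assay in DiscoveRx D2 cells. Compounds were added with an EC20 of dopamine (50 nM final) for 90 min at 37 deg C. Luminescence was read 1 h after detection reagent, with 57 uM dopamine as the EC100 control.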
# D2 ag-2: activates the human D2 dopamine receptor; P14416; DiscoveRx PathHunter D2 beta-arrestin, luminescence, 90 min; 100% = 57 uM dopamine signal; activation, % (no concentration beside the values); hit rate 0.084% among 360,000; AID 624465; in the data active = activation above about 40%; inconclusive = between about 15% and that limit
#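 DiscoveRx PathHunter D2 beta-arrestin cells (2,100/well) attached overnight, then compound-stimulated 90 min at 37 C in HBSS/10 mM HEPES/0.1% Tween-20 buffer; beta-galactosidase complementation read by luminescence after 1 h at ambient temperature. Dopamine 57 uM final (EC100) as control.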
# D2 PAM-2: D2 dopamine receptor (human) potentiation. hit rate 0.34% among 340,000. potentiation, % at 10 µM. HEK293 T-REx D2, calcium flux, EC20 dopamine potentiation. AID 485347;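 active = potentiation over 3 SD above the plate norm, cut at about 30% in these data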
#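 Using a no-wash calcium dye in inducible, force-coupled HEK293 Trex cells expressing D2, we tracked fluorescence each second for 180 s after compound, then for 180 s after EC20 dopamine to detect augmented signalling.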
# D2 antag: antagonizes the human D2 dopamine receptor; P14416; HEK293 TREx D2 cells, calcium flux, dopamine EC80; inhibition, % at 10 µM; hit rate 2% among 340,000; in the data active = inhibition above about 30%; inactive = below that, where a call was filed
#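 HEK293 T-REx D2 cells, tet-induced, calcium dye no-wash. Cpd pintool add, 180 s kinetic, then EC80 DA, 180 s kinetic. Ca flux read.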
# D3 ag: D3 receptor agonism confirmed, beta-arrestin readout; shares compounds with D2 ag-1; DiscoveRx D3 beta-arrestin cells, luminescence, 90 min; Potency, µM (top dose mostly 76.9 µM), actives largely listed as activators; hit rate 4% among 2,300; also: nearly all actives have a fitted effect of over 70% in size
# D2 ag-3: D2 receptor agonism, beta-arrestin counterscreen. shares compounds with D2 ag-1. DiscoveRx PathHunter D2 beta-arrestin, luminescence, 90 min; response scale: percent relative to full dopamine signal. Potency, µM (top dose mostly 76.9 µM), actives largely listed as activators. hit rate 5.9% among 2,300. AID 720507; also: nearly all actives have a fitted effect of over 70% in size
# Hits are given with their value; i = inactive; ? = inconclusive; nt = no result given. Unless noted, calls follow the shape of the dose curve; as a rule, active = well fitted activation curve with a large enough effect; inconclusive = small, poorly fitted or top-dose-only effect; inactive = flat fitted curve, though single readings scatter.
SMILES,D2 ag-1,D2 PAM-1,D2 ag-2,D2 PAM-2,D2 antag,D3 ag,D2 ag-3
CCOc1ccc(CCNC(=O)c2ccc(Cn3c(=O)c4cccn4c4cccnc43)cc2)cc1,i,nt,nt,i,nt,nt,nt
CC(C)CCNC(=O)CCc1nnc(Cc2c[nH]c3ccccc23)o1,i,i,i,i,i,nt,nt
O=C(Cc1cccc(NC(=O)C2CCCN(C(=O)C3CCCC3)C2)c1)Nc1cccc(C(=O)N2CCCCC2)c1 (configuration not stated),nt,i,i,nt,nt,nt,nt
O=C(CCNS(=O)(=O)c1ccccc1C(F)(F)F)N1CCCCCCC1,i,i,i,i,i,i,i
CC(Nc1c[nH]c(=O)[nH]c1=O)c1ccccc1 (configuration not stated),i,i,i,i,69,i,i
O=C(CCC1CCCC1)NNC(=O)c1ccc(F)cc1,i,i,i,i,i,i,i
CC(=O)Nc1ccc(/C=N/N2C(=O)NC(C)(c3ccc(OC(F)F)cc3)C2=O)cc1 (configuration not stated),37,i,i,i,47,i,i
Cc1ccc(CSCC(=O)N2CCN(Cc3ccc4c(c3)OCO4)CC2)cc1,45,i,i,i,i,i,i
Cc1cc(NC(=O)CSCC(=O)Nc2cc(C(F)(F)F)ccc2N2CCOCC2)no1,i,i,i,i,i,i,i
CCC(=O)N/C(N)=N/c1nc(C)c2cc(OC)ccc2n1,nt,i,i,nt,nt,nt,nt
Cc1cc(C)c2c(CN3CCOCC3)cc(=O)oc2c1C,i,i,i,i,i,nt,nt
c1ccc(N2CCN(Cc3ccsc3)CC2)nc1,76.5,101.3,65.6,i,84.1,?,0.708µM
Cn1c(=O)cc(SCC(=O)N2CCN(Cc3ccc4c(c3)OCO4)CC2)c2ccccc21,38,i,i,i,41,i,i
CN(CCOc1ccc(-c2ccn(S(=O)(=O)c3c(Cl)cccc3Cl)n2)cc1)c1ccccn1,i,i,i,i,i,nt,nt
COc1ccccc1N1CCN(Cc2ccsc2)CC1,55.9,i,i,i,103.8,i,i
COc1cc([C@H]2[C@@H]3CCCC[C@]3(O)CCN2CC(=O)Nc2ccc(C)cc2C)ccc1O,i,i,i,i,i,i,i
CC1=C(C(=O)Nc2ccccc2)C2(CCCCC2)C(C#N)=C(S)N1,i,i,i,i,i,nt,nt
COc1ccc(NS(=O)(=O)c2cccc(C(=O)NNC(=O)c3ccc(C)o3)c2)cc1,i,i,i,i,i,i,i
Cc1ccc2c(CSc3nc4ccccc4c(=O)n3CCCO)cc(=O)oc2c1C,i,i,i,i,i,nt,nt
COc1cc(OC)cc(C(=O)N2CCC(N3CCN(c4ccccc4)CC3)CC2)c1,43.1,i,i,i,37.1,i,i
CCOc1cccc2sc(Cl)nc12,i,i,i,i,i,nt,nt
Cc1cc(NC(=O)CN2CCN(c3ccccn3)CC2)ccc1Br,37,i,i,i,i,16µM,i
COc1cccc(OC)c1OCC(O)CN1CCN(c2ccc(F)cc2)CC1 (configuration not stated),55.6,i,i,i,73.0,i,i
COc1ccc(-n2nc(C(=O)NCC(=O)N3CCCCCC3)c3ccccc3c2=O)cc1,i,i,i,i,i,nt,nt
CN(C)c1ccc(/C=N/N2CCN(c3ccccn3)CC2)cc1,45.3,i,?,i,i,i,i
SMILES,D2 ag-1,D2 PAM-1,D2 ag-2,D2 PAM-2,D2 antag,D3 ag,D2 ag-3
O=C(CCl)Nc1cccc(S(=O)(=O)NC2=NCCCCC2)c1,nt,i,i,nt,nt,nt,nt
O=C(CN1CCc2ccccc2C1)NC1CCCC1,i,i,i,i,i,i,i
CC(=O)c1cccc(NC(=O)C(C)OC(=O)CCn2c(C)csc2=O)c1 (configuration not stated),i,i,i,i,i,i,i
Cn1ccnc1CC(C)(O)c1ccccc1 (configuration not stated),nt,i,i,nt,nt,nt,nt
COc1ccc(C(=O)O)cc1NCc1ccc(C)s1,i,i,i,i,i,nt,nt
NC(=O)c1nsc(C(=O)N(CC(=O)NC2CCCC2)c2ccc(F)c(Cl)c2)c1N,i,i,i,i,i,nt,nt
Cn1c(NCC(O)c2ccccc2)nc2c1c(=O)n(Cc1ccc(Cl)cc1)c(=O)n2C (configuration not stated),i,i,i,i,i,nt,nt
O=C(NC1CCCC1)c1sc(=S)n2c1[nH]c(=O)c1ccccc12,i,i,i,i,i,nt,nt
O=c1c2cccnc2[nH]c(=S)n1CCCN1CCN(c2ccc(F)cc2)CC1,53.7,i,i,i,100.8,i,i
CCN(CC)C(=O)c1[nH]cnc1C(=O)N[C@@H](C)C(=O)OC(C)(C)C,i,i,i,i,i,i,i
COc1ccc2[nH]c(=O)c(CN(CCc3ccccc3)Cc3nnnn3CC3CCCO3)cc2c1 (configuration not stated),i,i,i,i,i,?,i
COc1ccccc1N1CCN(C2CCN(C(=O)c3ccc(F)cc3)CC2)CC1,i,i,i,i,i,i,i
COc1ccccc1N1CCN(Cc2ccc(C(=O)O)cc2)CC1,i,i,i,i,i,nt,nt
Cc1cc(C)n2nc(C(=O)Nc3ccn(Cc4ccccc4C)n3)cc2n1,51,i,i,i,i,i,i
CCc1ccc(NC(=O)c2ccc3ncsc3c2)cc1,i,nt,nt,i,i,nt,nt
Cn1cnc(C(=O)N2CCN(c3ccccc3)CC2)c1C(=O)N1CCN(c2ccccc2)CC1,i,i,i,i,i,i,i
CCCN1CCN(c2ncnc3sc(C(=O)Nc4ccc(OC(F)(F)F)cc4)c(C)c23)CC1,i,nt,nt,i,nt,nt,nt
COCCNC(=O)CSCc1c(F)cccc1Cl,i,i,i,i,i,nt,nt
CCOC(=O)Cn1nnnc1CN(Cc1ccc(OC)cc1)Cc1cc2cc(CC)ccc2[nH]c1=O,i,i,i,i,i,i,i
Cc1ccc(C(=O)NCC(=O)Nc2ccc3c(c2)OCCO3)cc1,i,i,i,i,i,nt,nt
O=C(CN1CCN(c2ccccn2)CC1)Nc1ccc(F)c(F)c1,52,i,?,i,i,?,i
O=C(O)c1ccc(S(=O)(=O)c2ccc3c(c2)C(=O)N(c2ccc(O)cc2)C3=O)cc1,61,i,i,i,i,i,i
CCC(C(=O)Nc1cc(C)ccc1C)n1c(=O)c(C(F)(F)F)nc2ccccc21 (configuration not stated),nt,nt,nt,i,nt,nt,nt
